Screening results deposited in PubChem BioAssay by National Center for Advancing Translational Sciences (NCATS).
SW480 rereplic: A quantitative high throughput screen for small molecules that induce DNA re-replication in SW480 colon adenocarcinoma cells. SW480 DNA re-replication, Hoechst DNA content imaging, 48 h. Potency, µM (doses to about 46.1 µM), usual class: activators. 340,000 compounds, 1.8% hits; further: nearly all actives have a fitted effect of over 55% in size
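First, 250 cells per well were seeded. Next, compound or vehicle (23 nL) was pinned in, plates sat 48 hr at 37 C. Finally Hoechst was added for 40 min before fluorescence scanning.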
MCF10A rerep: A quantitative high throughput screen for small molecules that induce DNA re-replication in MCF 10a normal breast cells | MCF 10A DNA re-replication, Hoechst nuclear intensity, 48 h | Potency, µM (highest dose often 46.1 µM), usual class: activators | 350,000 compounds, 2.9% hits; further: nearly all actives have a fitted effect of over 50% in size
KB-V1 MDR tox: qHTS assay for MDR1-selective chemotherapeutics: Primary screen using the drug-selected MDR subline cells KB-V1; KB-V1 MDR cells viability, CellTiter-Glo, 72 h; Potency, µM (series often up to 46.1 µM), actives largely listed as cytotoxic; 400,000 compounds, 3.4% hits; further: nearly all actives have a fitted effect of over 60% in size
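Cells of the MDR subline KB-V1 are plated, dosed with compound at multiple concentrations, and incubated 72 h at 37 degrees C; CellTiter-Glo is then added and luminescence read after 10 min.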
KB-3-1 tox: qHTS assay for MDR1-selective chemotherapeutics: Primary screen using the parental adenocarcinoma cell KB-3-1 | Potency, µM (top dose mostly 46.1 µM), most hits filed as cytotoxic | 400,000 compounds, 1.4% hits | KB-3-1 viability, CellTiter-Glo ATP luminescence, 72 h; further: nearly all actives have a fitted effect of over 60% in size
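KB-3-1 parental drug-naive adenocarcinoma cells in DMEM/10% FBS, incubated 72 h at 37 C with pin-transferred compounds across a concentration series. Viability by CellTiter-Glo luminescence; concentration-response curves fitted after normalization.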
HT1080 IDH1KD tx: qHTS for induction of synthetic lethality in tumor cells producing 2HG: qHTS for the HT-1080-IDH1KD cell line; Potency, µM (series often up to 46.1 µM), most hits filed as cytotoxic; 360,000 compounds, 2% hits; HT-1080 IDH1 knockdown viability, ATP luminescence, 48 h; AID 686971, 2013
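Cytotoxicity counter-line: IDH1KD HT-1080, 48 h, CellTiter-Glo. Curves classed by r2, magnitude and activity.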
HT1080-NT tox: qHTS for induction of synthetic lethality in tumor cells producing 2HG: qHTS for the HT-1080-NT fibrosarcoma cell line; HT-1080-NT fibrosarcoma viability, CellTiter-Glo ATP luminescence, 48 h; Potency, µM (highest dose often 46.1 µM), hits mostly cytotoxic; 360,000 compounds, 1.6% hits; AID 686970, 2013;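 further: NT is the 2HG producing partner of a matched IDH1 knockdown line; nearly all actives have a fitted effect of over 55% in size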
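Viability of the 2HG-overproducing fibrosarcoma line after 48 hours of compound exposure at 37 degrees C was determined by luminescence with CellTiter-Glo, and concentration-effect curves were then fitted and categorized.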
A number is an active result; n = inactive; u = inconclusive; x = no result shown; [ ] = dose if it differs, or a comment. This is a sample that favours compounds with a hit; in the whole collection about 8% have one here. The call rests on the fitted dose curve; in most records, active means well fitted curve in the direction sought with a large enough effect; inconclusive means small, poorly fitted or top-dose-only effect, or another doubt; inactive means no such curve, though single readings can be large; an effect the other way counts as inactive or inconclusive.

SMILES	SW480 rereplic	MCF10A rerep	KB-V1 MDR tox	KB-3-1 tox	HT1080 IDH1KD tx	HT1080-NT tox
Cc1cc(NC(=O)C2CCN(S(=O)(=O)c3c(C)noc3C)CC2)ccc1Br	u	20.6µM	n	n	n	n
O=C1CN(C(=O)c2ccc(S(=O)(=O)N3CCCC3)cc2)C(c2ccccc2)c2cc(Br)ccc2N1 (centres undefined)	x	x	n	u	x	x
Cc1c(Cl)cccc1N1C(N)=C(C#N)C(c2cc(CN3CCOCC3)cs2)C2=C1CCCC2=O (centres undefined)	x	x	n	n	x	x
Cc1ccc(N(C(=O)CNC(=O)c2ccco2)C(C(=O)NC2CCCCC2)c2cccnc2)cc1C (centres undefined)	n	n	n	n	n	n
Cc1ccc(/C=C/C(=O)N2CCCC(C)C2)cc1 (centres undefined)	n	u	16µM	n	n	n
COc1ccc(C)cc1-n1nnnc1SCc1csc(C)n1	n	n	n	n	n	n
Cc1ccsc1/C=N\NC(=O)c1n[nH]c2c1CCC2	13µM	8.2µM	4.61µM	3.26µM	7.31µM	6.51µM
Cc1cccc(N2CCN(Cc3ccoc3)CC2)c1C	u	21µM	n	n	u	n
CCOc1ccc(/C=N/NC(=O)C(O)c2ccccc2)c(O)c1 (centres undefined)	u	n	n	n	12µM	u
COc1ccc(-c2cc(C(=O)Nc3c(Cl)cccc3Cl)no2)cc1OC	x	x	n	n	x	x
Cc1cc2cc(CN(CC3CCCO3)C(=S)Nc3ccccc3)c(=O)[nH]c2cc1C (centres undefined)	u	10µM	n	7.3µM	u	12µM
COc1cc(OC)c(OC)cc1/C=C/c1cc[n+](C)c2ccccc12	x	x	n	15µM	x	x
CC1CN(c2ccc([N+](=O)[O-])c(NCCOc3ccccc3)c2)CCN1 (centres undefined)	n	n	u	n	16µM	15µM
CCc1ccc(-c2cc(C(F)(F)F)n3nc(C(=O)Nc4c(C)nn(Cc5ccccc5C)c4C)cc3n2)s1	2.59µM	u	n	n	n	n
COc1ccc(C(=O)Nc2nccs2)cc1	n	n	n	n	n	n
O=C(CN1C(=O)c2ccccc2S1(=O)=O)Nc1ccccc1C(=O)NCc1ccco1	n	n	n	n	n	n
Cc1ccc(-c2noc(C3CCN(C(=O)Nc4ccc(C#N)cc4)CC3)n2)o1	n	n	2.6µM	u	u	n
COC(=O)CC1COc2ccccc2N1S(=O)(=O)c1ccc(OC)cc1 (centres undefined)	u	15µM	u	18µM	10µM	u
O=C(Cc1ccccc1)Nn1c(-c2ccccc2)nc2ccccc2c1=O	n	n	18µM	n	n	n
CC(C)C[C@H](NC(=O)c1[nH]cnc1C(=O)Nc1ccc(CNC(=O)OC(C)(C)C)cc1)C(=O)OCc1ccccc1	n	18µM	u	n	n	u
CCOC(=O)C1=C(c2ccccc2)NC(=O)NC1c1cc(Cl)c(O)c(OC)c1 (centres undefined)	n	n	n	n	n	n
CCN(CC)c1ccc2cc(C(=O)Nc3ccccn3)c(=O)oc2c1	u	1.3µM	n	n	n	n
CC1CCN(S(=O)(=O)c2ccc(NC(=O)c3ccncc3)cc2)CC1	n	u	u	16.4µM	u	n
Cc1nn(C(=O)c2ccccc2)c(C)c1Sc1ccc(Cl)cc1	x	x	7.31µM	u	x	x
Cn1c2ccccc2c2cc(C(=O)NNC(=O)CCl)sc21	u	21µM	u	u	21µM	u
SMILES	SW480 rereplic	MCF10A rerep	KB-V1 MDR tox	KB-3-1 tox	HT1080 IDH1KD tx	HT1080-NT tox
Cc1ccc(CNc2ccc(S(=O)(=O)N3CCOCC3)cc2[N+](=O)[O-])cc1	n	n	5.17µM	n	n	n
Cc1ccccc1OCc1ccc(-c2nc(C#N)c(N3CCC(C(N)=O)CC3)o2)o1	x	x	n	n	x	x
Cc1oc2ncn(CC(C)C)c(=O)c2c1C(=O)NCCc1ccc(Cl)cc1	x	x	n	n	x	x
COc1ccc(OC)c(CCNC(=O)c2cnn(-c3ccccc3)c2-n2cccc2)c1	x	x	n	n	x	x
COc1cccc(CNc2nccn(-c3cc(C)cc(C)c3)c2=O)c1	x	x	u	n	x	x
O=C(C(Sc1ccccc1)c1ccccc1)N1CCOCC1 (centres undefined)	u	n	18µM	n	n	n
COc1cccc(/C=N/NC(=O)CNC(=O)COc2ccccc2)c1O	3.3µM	n	n	n	u	u
COc1ccc(CNCc2ccc(C(=O)O)s2)cc1	x	x	n	n	x	x
Fc1cccc(Cl)c1C1Nc2cccc3cccc(c23)N1	n	n	u	n	n	n
Cc1cccc(Sc2c([N+](=O)[O-])ncn2C)c1	n	u	n	n	n	n
O=C(Cc1ccccc1Cl)Nc1cc(S(=O)(=O)N2CCOCC2)ccc1N1CCOCC1	n	n	16µM	n	n	n
Cc1[nH]nc(-c2ccc(OCc3cnn(-c4ccccc4)c3)c(C)c2O)c1Oc1ccccc1	u	16.4µM	n	20.6µM	16.4µM	20.6µM
Cc1cccc(NC(=O)CN2C(=O)CC(c3ccccc3)Sc3ccccc32)c1 (centres undefined)	x	x	u	n	x	x
CC(C)(C)c1ccc(-c2nc(C#N)c(NCc3cccnc3)o2)cc1	n	u	21µM	n	u	u
CCN(CC(O)Cn1c2ccccc2c2ccccc21)S(=O)(=O)c1ccc(F)cc1 (centres undefined)	u	n	12µM	u	u	u
